Experimental findings from PubChem BioAssay AID431 (Sanford-Burnham Center for Chemical Genomics, 2006) are described below.

About 1,100 (1.7%) of roughly 63,000 compounds were called active. What follows is part of a selection rich in actives, with near analogues and random picks from the rest. Potency and affinity values are given separately. Values without a mark were called inactive.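 How the source made its calls: active means compounds whose percent cytotoxicity in the single-dose primary screen, scaled between solvent and toxic-drug controls, exceeds 50; inactive means the rest.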

A short description of this assay: viability loss of HPDE-C7K cells – cell-based, fluorescence, HTS, primary screen (AID 431).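 Further: 0% = DMSO solvent wells and 100% = doxorubicin-treated wells.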 The following applies: HPDE-C7K KRASV12 cells, Alamar Blue viability, 48 h; at 10 µM; hits give high values. Background: Resazurin is reduced to fluorescent resorufin, in cell work by metabolically active cells.
With `c1ccc(-c2nc3ccccc3nc2-c2ccccn2)nc1`, the cytotoxicity is 13.9%.

Consider `O=C(Cc1cccs1)Nc1nc2ccccc2s1`, for which the cytotoxicity is 2.2%.

As for `CCCCn1c(NC(=O)CC)c(C#N)c2nc3ccccc3nc21`, the cytotoxicity is -5.1%.

Take `O=C(OC(C(=O)NCC1CCCO1)c1ccc(F)cc1)c1ccco1` (stereo not given): the cytotoxicity is -12.4%.

With `O=c1/c(=C\c2cccnc2)sc2nc3ccccc3n12`, the cytotoxicity was -13.6%.

As for `Cc1ccc(OCC(=O)NCCO)cc1C`, the cytotoxicity was 9.8%.

In the case of `CC1CN(S(=O)(=O)c2cn(C)c(=O)n(C)c2=O)CC(C)O1` (stereo not given), the cytotoxicity is 14.8%.

As to `COc1ccc(NCc2ccc(OC)c(OC)c2)cc1`, the cytotoxicity is -7.9%.

As to `CCN(CC)CCCN1C(=O)C(=O)/C(=C(/O)c2cc(C)ccc2C)C1c1cccnc1` (stereo not given), the cytotoxicity was -4.8%.

For `O=C(NCCCN1CCN(CCCNC(=O)c2ccc3c(c2)OCO3)CC1)c1ccc2c(c1)OCO2`, the cytotoxicity is -34.5%.

With `CCc1nnc(NC(=O)c2cnccn2)s1`, the cytotoxicity was -15.3%.

`Cn1c(N)c(C(=O)CSc2nc3ccccc3n2-c2ccccc2)c(=O)n(C)c1=O`: the cytotoxicity is 103% (active).

Consider `COC(=O)c1ccc(C2C(C#N)=C(N)Oc3cc(C)n(C)c(=O)c32)cc1` (stereo not given), for which the cytotoxicity was -10.1%.

For `COc1ccccc1-c1nnc(Nc2nc3c(OC)cccc3s2)o1`, the cytotoxicity was 56.1% (active).

Consider `O=C1CC(N2CCN(c3ccc(F)cc3)CC2)C(=O)N1Cc1cccs1` (stereo not given), for which the cytotoxicity was -7.6%.

With `CCCN(CCC)S(=O)(=O)c1ccc(C(=O)Nc2nnc(-c3cc(OC)cc(OC)c3)o2)cc1`, the cytotoxicity is 52.7% (active).

For `CC(C)CCn1c(SCC(N)=O)nc2c1c(=O)n(C)c(=O)n2C`, the cytotoxicity is -10.1%.

`Cc1nn(-c2nc3ccccc3s2)c(N)c1-c1ccccc1`: the cytotoxicity is 5.2%.

`CCOC(=O)N1CCN(c2cc(NCCC(=O)O)c3c4c(onc24)-c2ccccc2C3=O)CC1`: the cytotoxicity is 61.7% (active).

Turning to `O=C1c2ccccc2C(=O)N1CCCc1nc2ccccc2c(=O)n1CCCn1ccnc1`, the cytotoxicity was -31.5%.

For `CC(C)CCn1cnc2c(cnn2-c2ccc(F)cc2)c1=O`, the cytotoxicity is -10.9%.

Regarding `CCn1c(-c2ccco2)nc2ccccc21`, the cytotoxicity was 5.1%.

In the case of `CCCCn1c(NC(=O)c2ccccc2)c(C#N)c2nc3ccccc3nc21`, the cytotoxicity is 112% (active).

On to `O=C(NCc1cccs1)c1noc2c1CCCC2`, for which the cytotoxicity is 5.2%.

For `COc1cc2c(C#N)c(N3CCOCC3)nc(N)c2c(N)n1`, the cytotoxicity is 46.6%.

Turning to `COc1ccc2nc(NCc3ccccc3)[nH]c2c1`, the cytotoxicity was 39.9%.

Turning to `CC(=O)O[C@]1(C(C)=O)CC[C@H]2[C@@H]3C=C(C)C4=CC(=O)CC[C@]4(C)[C@H]3CC[C@@]21C`, the cytotoxicity was -15.6%.

With `Cc1ccc(C(CC(=O)N2CCCC2)c2ccccc2)c(O)c1C` (stereo not given), the cytotoxicity was -9.2%.

Consider `Cc1cc(C)nc(NC(=O)c2cccc(Cl)c2)n1`, for which the cytotoxicity was -1.9%.

In the case of `Cc1cc(C(=O)CN2C(=O)NC(c3ccccc3)(c3ccccc3)C2=O)c(C)n1Cc1ccco1`, the cytotoxicity was 3.5%.

Turning to `CCCCS(=O)(=O)c1sc2nc3c(cc2c1N)CCCC3`, the cytotoxicity was -4.6%.

With `COc1cc(C2C3C(=O)N(c4ccc(F)cc4)C(=O)C3ON2c2ccccc2)ccc1O` (stereo not given), the cytotoxicity is -1.5%.

For the compound `O=C(Nc1cccnc1)C1CCCN(S(=O)(=O)c2cccc3nsnc23)C1` (stereo not given), the cytotoxicity was -2.5%.

Turning to `CC(C)Cn1c(N)c(C(=O)NCC2CCCO2)c2nc3ccccc3nc21` (stereo not given), the cytotoxicity is 22.7%.

As for `O=S(=O)(Nc1ccc(-c2cn3ccsc3n2)cc1)c1ccc2c(c1)OCCO2`, the cytotoxicity is 53.9% (active).

Turning to `CCOC(=O)COc1ccc(S(=O)(=O)NCCC2=CCCCC2)cc1`, the cytotoxicity is 53.1% (active).

With `COc1ccccc1C(=O)N1CCN(S(=O)(=O)Cc2ccccc2)CC1`, the cytotoxicity is -0.3%.

Take `COc1ccc(NS(=O)(=O)c2cc(C)ccc2C)cc1`: the cytotoxicity was 35.3%.

Regarding `O=C(Nc1ccc(-c2nc3ccccc3o2)cc1)c1ccc2c(c1)OCO2`, the cytotoxicity was 2%.

For the compound `Cc1ccc2nc(NCCO)nc(-c3ccccc3)c2c1`, the cytotoxicity was 16.3%.

Take `CS(=O)(=O)c1ccc2nc(NC(=O)Cc3ccccc3)sc2c1`: the cytotoxicity is 2.6%.

As to `Cc1c(C(=O)OCCOC(C)C)[nH]c2c1C(=O)CC(C)(C)C2`, the cytotoxicity was -19.6%.

For the compound `O=C(NCc1ccco1)c1cccc2ccccc12`, the cytotoxicity is -9%.

On to `COc1ccc(-c2[nH]c(-c3cccc(OC)c3)nc2SCC(=O)NCc2ccco2)cc1`, for which the cytotoxicity was 50.4% (active).

With `O=C(Cc1cn2ccsc2n1)Nc1nc2c(s1)CCCC2`, the cytotoxicity was 23.2%.

Consider `COc1ccc(C(=O)CSc2nnc(-c3ccccc3)o2)cc1`, for which the cytotoxicity is -6.4%.

As for `O=C(CN1CCN(CCOCCO)CC1)N1c2ccccc2Sc2ccc(Cl)cc21`, the cytotoxicity was -26%.

`O=C(Nc1nc2c(s1)CCCC2)c1cc2n(n1)C(C(F)(F)F)CC(C1CC1)N2` (stereo not given): the cytotoxicity was 52.5% (active).

`COc1ccc2nc(NCCO)[nH]c2c1`: the cytotoxicity is -14.2%.

As for `Cc1nc(Nc2ccc(F)cc2)[nH]c(=O)c1CCC(C)C`, the cytotoxicity was 66.2% (active).

As for `Cc1noc(C(=O)Nc2c(C)nn(Cc3ccccc3)c2C)c1Cl`, the cytotoxicity is -3.9%.

For the compound `CCOC(=O)C1=C(C)NC(SCC(=O)Nc2cc(C)on2)=C(C#N)C1c1cccs1` (stereo not given), the cytotoxicity is 32.3%.

Take `CCN(CC)c1ccc2cc(C(=O)Nc3ccccn3)c(=O)oc2c1`: the cytotoxicity was 18.9%.

For the compound `Cc1cc(Nc2cccc(C)c2C)n2nc(C)nc2n1`, the cytotoxicity is 9%.

As for `COC(=O)c1ccc(Oc2nc(C)cc(Oc3ccccc3)n2)cc1`, the cytotoxicity is -1.7%.

As to `CC[C@H](C)C(=O)O[C@H]1C[C@@H](C)C=C2C=C[C@H](C)[C@H](CC[C@@H]3C[C@@H](O)CC(=O)O3)[C@H]21`, the cytotoxicity is 55.1% (active).

On to `COc1cccc(-c2nnc(NC(=O)c3cccc(F)c3)o2)c1`, for which the cytotoxicity is 44.6%.

`C/C(=N\O)C(=O)C(CN1CCCCC1)CN1CCCCC1`: the cytotoxicity was -6.8%.

Regarding `CCOC(=O)C1CCCN(c2nc3ccccc3nc2C(C#N)C(=O)OCCOC)C1` (stereo not given), the cytotoxicity is 53.1% (active).

Turning to `COc1ccc(CCNC(=O)CSc2nc(N)c3c(C)c(C)oc3n2)cc1OC`, the cytotoxicity was 4.3%.

For the compound `OC1CCN(Cc2cccc(Oc3ccccc3)c2)CC1`, the cytotoxicity was 20.9%.

In the case of `CN(C)c1ccc2c(c1)OC(N)=C(C#N)C2c1cccc(F)c1` (stereo not given), the cytotoxicity is 55.5% (active).

On to `C/C=C/COC(=O)c1[nH]c2c(c1C)C(=O)CC(c1ccc(N(C)C)cc1)C2` (stereo not given), for which the cytotoxicity was 10.6%.

As for `CN1CCN(c2nc(-c3cccnc3)nc3ccccc23)CC1`, the cytotoxicity is -10.1%.

As to `CCOc1ccc(C(=O)N2CCN(c3ccccc3)CC2)cc1OCC`, the cytotoxicity is -18%.

Take `O=S(=O)(c1cccc(Cl)c1)N1CCCC1`: the cytotoxicity is -5.7%.

As for `COc1ccc(Nc2nc(N3CCCC3)c3ccccc3n2)cc1`, the cytotoxicity is 22.5%.

On to `CC(=O)Nc1ccc(C(=O)CSc2nnc(Cn3nnc4ccccc43)n2C)cc1`, for which the cytotoxicity is 3.6%.

With `Cc1ccc(-c2cc(-c3ccccc3Cl)[nH]n2)c(O)c1`, the cytotoxicity was 59.5% (active).

In the case of `NS(=O)(=O)c1ccc(NC(=O)CSC2CCCCC2)cc1`, the cytotoxicity is -3.7%.

For the compound `O=C(NC1CCCC1)c1sc(=S)n2c1[nH]c(=O)c1ccccc12`, the cytotoxicity is 68.9% (active).

With `CCOC(=O)c1ccc(OCC(=O)c2ccc(O)cc2O)cc1`, the cytotoxicity is 11.9%.

Regarding `Cn1nnc2cc(C(=O)NC(C)(C)C)ccc21`, the cytotoxicity is 3.4%.

On to `CCN(CC)c1ccc2c(C)c(CN3CCOCC3)c(=O)oc2c1`, for which the cytotoxicity is 26.6%.

As for `CCOC(=O)N1CCC(NC(=O)C2CCC(CNS(=O)(=O)c3ccc(OC)cc3)CC2)CC1` (stereo not given), the cytotoxicity is 0.5%.

On to `C=CCn1c(NC(=O)c2ccccc2Cl)c(C#N)c2nc3ccccc3nc21`, for which the cytotoxicity was 7.7%.

With `Cc1cccc(NC(=O)CSc2nnc(-c3ccccc3)n2N)c1C`, the cytotoxicity was -15%.

For the compound `CCOC(=O)Nc1sc(=S)n(C)c1C`, the cytotoxicity is -11.2%.

For `Cc1nnc(SCC(=O)Nc2nsc(-c3ccccc3)n2)s1`, the cytotoxicity was 11.4%.

In the case of `CCOC(=O)Cc1csc(NC(=O)CSc2ncnc3c2cnn3-c2ccccc2Cl)n1`, the cytotoxicity was 50% (active).

`NS(=O)(=O)c1ccc(S(=O)(=O)NCCc2ccccc2)cc1`: the cytotoxicity is -1.8%.

Regarding `COc1ccc(-n2c(SCCC#N)nnc2-c2cc(Cl)ccc2OC)cc1Cl`, the cytotoxicity is 54.3% (active).

As to `Cc1cc(S(=O)(=O)NCCN2CCOCC2)c(C)s1`, the cytotoxicity is 1.5%.

Consider `CC(=O)Oc1c(S(=O)(=O)c2ccc(C)cc2)c(C)nn1C(C)(C)C`, for which the cytotoxicity is 3.3%.

Take `O=C(CCN1CCc2ccccc21)c1ccc2c(c1)OCCO2`: the cytotoxicity is 4.4%.

In the case of `COc1ccc(CCNC(=O)CN2CCN(c3cccc(Cl)c3)CC2)cc1OC`, the cytotoxicity was 8.7%.

On to `OCCN(Cc1ccccc1)Cc1ccccc1F`, for which the cytotoxicity was -13.3%.

As to `O=C(COc1ccc(Cl)cc1Cl)NCCCn1ccnc1`, the cytotoxicity was 1.3%.

Turning to `CCn1c(SCC(=O)Nc2ccc3c(c2)OCCO3)nnc1-c1ccco1`, the cytotoxicity is 5.8%.

`Cc1ccc2[nH]c3c(c2c1)CCc1cn[nH]c1-3`: the cytotoxicity was 35.6%.

For the compound `C=CCn1c(NC(=O)c2ccccc2)c(C#N)c2nc3ccccc3nc21`, the cytotoxicity was 65.2% (active).

`COCCOC(=O)c1[nH]c2c(c1C)C(=O)CC(c1ccco1)C2` (stereo not given): the cytotoxicity is 65.5% (active).

On to `O=C(Nc1cccnc1)c1ccc(Cl)c(S(=O)(=O)N2CCCCCC2)c1`, for which the cytotoxicity was -5.1%.

For the compound `C=CCOc1nc2c(c(=O)n(Cc3ccc(Cl)cc3)c(=O)n2C)n1C`, the cytotoxicity was -0.2%.

For the compound `O=C(CCN1c2ccccc2Sc2ccccc21)OCc1nnc(-c2ccccc2)o1`, the cytotoxicity is 3.5%.
